Shown are actives, neighbours in structure and some others; about 8.7% of the full set was active somewhere.
12-LOX inh: inhibitors of human 12S-lipoxygenase ALOX12; P18054; purified 12hLO, xylenol orange hydroperoxide absorbance; Potency, µM (titrated, usually from 108 µM), without a hit: top-dose activity change, negative = inhibition, usual class: inhibitors; actives 1.1% (n = 580,000); note: % is set by controls: 0 for no effect and ±100 for the full control effect
Target sequence (P18054 whole entry, looked up): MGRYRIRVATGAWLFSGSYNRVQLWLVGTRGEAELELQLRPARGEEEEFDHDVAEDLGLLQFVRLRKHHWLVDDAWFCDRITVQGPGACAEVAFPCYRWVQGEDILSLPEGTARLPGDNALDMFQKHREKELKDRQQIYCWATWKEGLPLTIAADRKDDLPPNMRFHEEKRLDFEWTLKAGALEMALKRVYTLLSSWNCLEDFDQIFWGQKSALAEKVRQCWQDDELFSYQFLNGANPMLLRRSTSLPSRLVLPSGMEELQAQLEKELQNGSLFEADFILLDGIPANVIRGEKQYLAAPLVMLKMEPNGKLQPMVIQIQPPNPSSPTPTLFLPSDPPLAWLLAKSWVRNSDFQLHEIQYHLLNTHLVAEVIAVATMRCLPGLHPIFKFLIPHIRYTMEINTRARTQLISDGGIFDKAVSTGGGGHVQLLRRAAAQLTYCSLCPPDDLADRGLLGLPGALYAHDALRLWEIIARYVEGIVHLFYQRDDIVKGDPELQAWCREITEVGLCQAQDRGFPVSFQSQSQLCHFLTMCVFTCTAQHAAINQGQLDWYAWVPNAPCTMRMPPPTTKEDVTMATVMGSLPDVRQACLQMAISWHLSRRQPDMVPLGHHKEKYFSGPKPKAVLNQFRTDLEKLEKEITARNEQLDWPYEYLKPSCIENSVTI
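Purified human 12hLO at 150 nM in 25 mM Hepes, 0.01% Triton X-100, pH 7.0, preincubated 15 min at room temperature with compound. Reaction started with 40 uM arachidonic acid, 30 min at room temperature. Hydroperoxide measured by Fe-xylenol orange, 573/405 nm absorbance ratio.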
BAZ2B block: inhibitors of human BAZ2B bromodomain. Q9UIF8. AlphaScreen BAZ2B-H3K14Ac peptide displacement. Potency, µM (titrated, usually from 114 µM), inactives show top-dose activity change, negative = inhibition, hits mostly inhibitors. actives 4.4% (n = 360,000); note: % is set by controls: 0 for no effect and ±100 for the full control effect; nearly all actives have a fitted effect of over 60% in size
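AlphaScreen displacement: compounds (up to 110uM) incubated 30 min at room temperature with a preformed 50 nM BAZ2B/50 nM biotinylated H3K14Ac peptide complex in PBS pH 7.4 with Tween-20. Donor and acceptor beads at 10 ug/mL final added, 20 min light-protected before reading.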
G9a inh: G9a (human) methyltransferase inhibition. G9a H3K9 monomethylation, AlphaScreen, 2 h. Potency, µM (top dose mostly 102 µM), for inactives: at the top dose activity, negative = inhibition, hits mostly inhibitors. actives 8.8% (n = 350,000); note: % is set by controls: 0 for no effect and ±100 for the full control effect; nearly all actives have a fitted effect of over 75% in size
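AlphaScreen read-out: biotin-H3K9 peptide (500 nM) methylation by 20 nM enzyme with 20 uM SAM, 2 h at room temperature after 15 min compound preincubation; anti-monomethyl H3K9 antibody plus donor/acceptor beads, 10 min dark.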
Sfp PPTase inh: inhibitors of Bacillus subtilis Sfp phosphopantetheinyl transferase | Potency, µM, for inactives: largest response in the series, negative = inhibition, most hits filed as inhibitors | actives 3.5% (n = 310,000) | Biochemical Sfp PPTase activity, qHTS | Q9F4F7 | AID 1490;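 note: the enzyme is Sfp with the accession as filed and its product quenches rhodamine fluorescence; 0% = enzyme reaction without inhibitor and -100% = no enzyme wells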
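Reaction rates are the 30-min fluorescence difference (ex 525, em 598 nm) in wells containing 15 nM Sfp, 5 uM rhodamine-CoA and 12.5 uM BHQ-2-YbbR at pH 7.6 with 10 mM MgCl2.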
HP1b chromo inh: HP1-beta chromodomain-methylated histone interaction inhibition | P83916 | AlphaScreen HP1-beta / biotin-H3K9me3 peptide binding | Potency, µM (doses to about 114 µM), for inactives: at the highest dose activity change, negative = inhibition, actives largely listed as inhibitors | actives 0.56% (n = 390,000); note: nearly all actives have a fitted effect of over 70% in size
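Compound inhibition of the preformed complex between 50 nM HP1-beta and 50 nM biotinylated H3K9me3 peptide was read by AlphaScreen. Buffer was PBS pH 7.4 with 0.01% Tween-20. Incubations ran 30 min at room temperature, with 10 ug/mL donor/acceptor beads.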
JMJD2A Tudor: blocks the human JMJD2A Tudor domain; AlphaScreen JMJD2A-Tudor / H3K4me3 peptide binding; Potency, µM (highest dose often 114 µM), for inactives: at the top dose activity change, negative = inhibition, most hits filed as inhibitors; actives 4.4% (n = 390,000); AID 504339; note: % is set by controls: 0 for no effect and ±100 for the full control effect; nearly all actives have a fitted effect of over 50% in size
* marks the source's active call; other numbers are inactive results; ? = inconclusive; / = not tested or not shown; [ ] = dose if it differs, or a comment. Calls come from the whole dose curve; as a rule, active = well fitted curve in the direction sought with a large enough effect; inconclusive = small, poorly fitted or top-dose-only effect, or another doubt; inactive = no such curve, though single readings can be large; an effect the other way counts as inactive or inconclusive. Potency is the fitted concentration of half-maximal effect.

SMILES | 12-LOX inh | BAZ2B block | G9a inh | Sfp PPTase inh | HP1b chromo inh | JMJD2A Tudor
COC(=O)c1cc(NC(=O)c2cccc(C(F)(F)F)c2)c(=O)oc1C/C=N/OCc1cccc(Cl)c1Cl | ? | -6.2% | 39.8µM* | 0.0% | -20.9% | -21.2%[11.4 µM]
O=C(Cc1ccccc1Cl)N1CCC2(CC1)NC(=O)N(c1ccc(F)cc1)N2 | 2.24µM* | / | / | / | / | /
CCC(CC)c1nnc(NC(=O)CCc2c(C)nc(C)[nH]c2=O)s1 | 34.8% | / | / | / | / | /
COc1ccc2[nH]c3c(c2c1)CCN1C(=O)N([C@@H](C)C(=O)NC2CCN(Cc4ccccc4)CC2)C(=O)[C@]31C | -14.8% | 50.1µM* | / | 9.9% | 4.1% | ?
CCCN1CCC(=O)N(CCO)CC1 | -1.6% | -11.0%[57.1 µM] | 44.7µM* | 12.4% | 26.9% | -18.6%
CCc1nc(-c2c3n(c(=O)n(CC(=O)NCCCc4ccccc4)c2=O)CCCC3)no1 | 34.4% | / | / | / | / | /
S=c1[nH]nc2sc3ccccc3n12 | -74.9% | / | / | / | -30.7% | 1.12µM*
O=C(CNC(=O)c1ccc(Br)o1)NCc1cccc(Cl)c1 | -9.0% | -12.2% | / | 89.1µM* | 25.2% | -7.6%
CCOC(=O)c1cccc(Nc2nc3ccccc3nc2NS(=O)(=O)c2ccccc2)c1 | -21.6% | / | / | / | / | /
O=C(N/N=C/c1ccc(-c2ccc(S(=O)(=O)Nc3ncccn3)cc2)o1)c1cc2ccccc2cc1O | 12.6µM* | 17.8µM* | ? | 50.1µM* | 28.2µM* | 50.1µM*
NC(=S)N/N=C/c1ccc(-c2ccc(SC(F)F)cc2)o1 | ? | -8.2% | / | ? | 14.1% | -24.8%
CCCc1cnc(C)nc1N1CCN(Cc2ccccc2F)C(CCO)C1 (stereo not drawn) | 25.0% | / | / | / | / | /
C[C@]1(CO)C2CC[C@@H](O)[C@@H](CC(=O)N3CCC[C@H]3CO)[C@]2(C)CC[C@H]1OC(=O)Nc1ccccc1 (stereo partly drawn) | -13.7% | / | / | / | / | /
O=C(CC1C(=O)NCCN1Cc1ccc(F)cc1Cl)NC1CCCCCCC1 (stereo not drawn) | 131.2% | -19.5% | 44.7µM* | 1.3% | 21.3% | -9.5%
CCc1cc(=O)oc2cc(C)c(CN3CCCC(C)C3)c(O)c12 (stereo not drawn) | ? | 22.4µM* | ? | ? | -31.1% | 35.5µM*
CC(C)[C@H]1CN(c2cnccn2)C[C@@H]1NC(=O)C1(C#N)CCOCC1 | 44.5% | / | / | / | / | /
COc1ccc(-c2coc3c(C)c(OCCN4CCC(C)CC4)ccc3c2=O)cc1 | 1.6% | / | / | / | / | /
Cc1ccc(N(C(=O)c2csnn2)C(C(=O)NC(C)(C)C)c2cccs2)cc1 (stereo not drawn) | 15.1% | 5.1% | 9.6%[0.501 µM] | 0.2% | 24.9% | -14.0%
O=C1N/C(=C/c2cccn2-c2ccccc2)C(=O)N1Cc1ccc(F)cc1 | -14.4% | -24.3% | 12.6µM* | 44.7µM* | 12.1% | -30.0%
O=C(NCc1ccccc1CN1CCCCC1)c1ccccc1N1CCCC1=O | -17.8% | -2.9% | -10.9%[2.33 µM] | / | 26.9% | ?
COc1ccc(/C=C2\SC(=S)N(CCCC(=O)N3CCN(C)CC3)C2=O)cc1 | ? | ? | ? | -4.1% | ? | ?
Cc1ccc(C)c(SCC(=O)Nc2oc(C)c3c(C)n[nH]c(=O)c23)c1 | ? | -9.4% | 39.8µM* | / | 13.9% | -15.9%
O=C(COC(=O)CC12CC3CC(CC(C3)C1)C2)Nc1ccc(F)c([N+](=O)[O-])c1 | -6.9% | / | / | / | / | /
O=c1c(Cl)c(O)c2cccc3c4ccccc4n1c23 | -31.5% | -27.5% | 44.7µM* | 14.1µM* | 6.3% | -26.1%
CN(C)CC1(O)CCC2(CCN(C(=O)c3ccsc3)CC2)CC1 | 53.9% | / | / | / | / | /
Cc1onc(-c2ccccc2Cl)c1C(=O)c1ccccc1 | ? | 15.3% | / | 5.7% | 43.1% | 32.7%
Cc1cc(C)c2c(CC(=O)N3CCc4c(nc[nH]c4=O)C3)coc2c1C | 0.9% | / | / | / | / | /
